Activity calls are given as the source filed them. Where a call stands in place of a potency, no number is given. The call rests on the fitted dose curve.
Biological target: Acetylcholinesterase (Homo sapiens) (UniProt P22303)
Experiment: Acetylcholinesterase (AChE) small molecule antagonists: enzyme-based qHTS assay with human liver microsomes (AID 1347399); further: nearly all actives have a fitted effect of over 60% in size
Conditions: Potency: qHTS inhibition; outcome: qHTS inhibition; series mostly up to 115 µM
From the text: National Center for Advancing Translational Sciences [NCATS]
Division of Preclinical Innovation [DPI]
U.S. Environmental Protection Agency [EPA]
National Institutes of Environmental Health Sciences [NIEHS]
National Toxicology Program [NTP]
U.S. Food and Drug Administration [FDA]
Acetylcholinesterase (AChE) is the primary cholinesterase in the body that hydrolyzes a key neurotransmitter, acetylcholine. Inhibition of AChE activity can lead to neurotoxicity. The known inhibitors include organophosphorous pesticides (OP), chemical warfare agents, drugs, and various phytochemicals. Some compounds like OP compounds may need metabolic activation to be active AChE inhibitors. The cytochrome P450 (CYP) superfamily in the human microsomes is responsible for the metabolism of various endogenous and exogenous compounds.
An enzyme-based assay with the recombinant human AChE, human liver microsomes and Amplite Colormetric acetylcholinesterase assay kit (AAT Bioquest, Sunnyvale, CA) was used to evaluate compounds in the Tox21 10K library that need metabolic activation for AChE inhibition. The assay uses 5, 5-dithiobis-(2-nitrobenzoic acid) (DTNB) to quantify the thiocholine produced from the hydrolysis of acetylthiocholine by AChE.
Tox21 Assay Protocol Summary:
For the enzyme-based AChE assay with microsomes addition, a mixture of human AChE (50 mU/mL) and human liver microsomes (0.25 mg/mL, final concentration) in 3 uL/well was dispensed into black, clear-bottom 1536-well plates using a Multidrop Combi dispenser (Thermo Scientific, MA). Then, 23 nL of compound or DMSO (vehicle control) was transferred into the assay plates by a Pintool Station (Wako Automation, CA). Following compound addition, 1 uL of NADPH (0.25 mg/mL, final concentration) was transferred to the assay plate by a Flying Reagent Dispenser (Beckman Coulter, CA). The plates were incubated for 30 min at 37 C and 5% CO2, followed by the addition of 4 uL of colorimetric detection cocktail solution (DTNB, acetylthiocholine) into each well using a Flying Reagent Dispenser (Beckman Coulter, CA) and then 10 min incubation at room temperature.

Sequence of Acetylcholinesterase (Homo sapiens) (P22303 whole entry, looked up): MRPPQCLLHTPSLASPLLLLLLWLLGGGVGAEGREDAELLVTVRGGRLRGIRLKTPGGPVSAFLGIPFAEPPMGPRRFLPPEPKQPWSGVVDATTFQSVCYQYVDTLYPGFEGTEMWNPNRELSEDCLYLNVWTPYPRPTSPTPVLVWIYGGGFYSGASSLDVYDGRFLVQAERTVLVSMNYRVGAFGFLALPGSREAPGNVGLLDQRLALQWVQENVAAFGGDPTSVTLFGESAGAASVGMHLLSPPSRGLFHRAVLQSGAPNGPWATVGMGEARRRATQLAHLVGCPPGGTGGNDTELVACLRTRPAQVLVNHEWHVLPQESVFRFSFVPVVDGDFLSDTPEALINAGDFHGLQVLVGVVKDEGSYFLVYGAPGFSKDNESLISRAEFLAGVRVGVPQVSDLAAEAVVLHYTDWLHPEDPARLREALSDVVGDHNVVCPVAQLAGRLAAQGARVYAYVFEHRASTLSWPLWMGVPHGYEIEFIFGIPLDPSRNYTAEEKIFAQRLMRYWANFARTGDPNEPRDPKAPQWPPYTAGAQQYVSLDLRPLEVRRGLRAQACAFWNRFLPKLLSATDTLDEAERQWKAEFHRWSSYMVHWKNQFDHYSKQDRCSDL

Row | SMILES | Potency | activity change, negative = inhibition
1 | O=C1CCc2ccccc2O1 | inactive | –
2 | N[C@@H](CSSC[C@H](N)C(=O)O)C(=O)O | – | -2.13% [at 0.435 µM] (inactive)
3 | c1ccc(OCc2ccc(CCCN3CCOCC3)cc2)cc1 | inactive | –
4 | C1CC(COCC2CO2)CCC1COCC1CO1 (stereo not given) | inactive | –
5 | CC(C)(C)c1cc(Cc2cc(C(C)(C)C)c(O)c(C(C)(C)C)c2)cc(C(C)(C)C)c1O | inactive | –
6 | CO[Si](CCCn1c(=O)n(CCC[Si](OC)(OC)OC)c(=O)n(CCC[Si](OC)(OC)OC)c1=O)(OC)OC | inactive | –
7 | O=C(O)c1cccc(Cl)c1Cl | inactive | –
8 | O=C(O)Cc1c[nH]c2ccccc12 | inactive | –
9 | CN/C(=C\[N+](=O)[O-])NCCSCc1csc(CN(C)C)n1 | inactive | –
10 | CCCCCCCCSCCO | inactive | –
11 | CCc1ccccc1O | inactive | –
12 | O=C(O)Cc1ccc(Cl)cc1Cl | inactive | –
13 | CCNc1ccccc1 | inactive | –
14 | Oc1ccc2cc(SSc3ccc4cc(O)ccc4c3)ccc2c1 | inactive | –
15 | CCCCCCC(O)CCCCCCCCCCC(=O)O (stereo not given) | inactive | –
16 | Cc1ccc(C(=O)O)o1 | inactive | –
17 | ClC(Cl)=C(c1ccc(Cl)cc1)c1ccccc1Cl | inactive | –
18 | C/C=C(\C)C(=O)OC/C=C(\C)CCC=C(C)C | inactive | –
19 | CCC1(c2cnc[nH]2)Cc2ccccc2C1 | inactive | –
20 | COCCOCCOC | inactive | –

Row | SMILES | Potency | activity change, negative = inhibition
21 | Clc1ccc2c(c1)C(N1CCNCC1)=Nc1ccccc1O2 | inactive | –
22 | O=C(O)CCC(=O)C(=O)O | inactive | –
23 | CCN(CCO)c1cccc(C)c1 | inactive | –
24 | C[Si](C)O[Si](C)C | inactive | –
25 | COc1ccc(C(=O)c2ccccc2)c(O)c1 | inactive | –
26 | CC(C)c1ccc(C(C)C)cc1 | inactive | –
27 | O=NN(CCCl)C(=O)NC1CCCCC1 | inactive | –
28 | C#C[C@]1(O)CC[C@H]2[C@@H]3CCC4=CC(=O)CC[C@@H]4[C@H]3CC[C@@]21CC | inactive | –
29 | O=C(O)c1cccc(C(=O)O)c1 | inactive | –
30 | Cc1cc(O)c(C(C)(C)C)cc1Sc1cc(C(C)(C)C)c(O)cc1C | inactive | –
31 | O=CCCCC=O | inactive | –
32 | Cc1cc(S(=O)(=O)O)c(N)cc1Cl | inactive | –
33 | CCc1ccccc1 | inactive | –
34 | CCCCCCCCCCCCCCCCO | inactive | –
35 | NC=O | inactive | –
36 | Oc1c(Cl)ccc(Cl)c1Cl | inactive | –
37 | CN1CCC(=C2c3ccccc3C=Cc3ccccc32)CC1 | inactive | –
38 | CCc1ccc(CCOc2ccc(CC3SC(=O)NC3=O)cc2)nc1 (stereo not given) | inactive | –
39 | CCc1c(C(=O)O)c(=O)cnn1-c1ccc(Cl)cc1 | inactive | –
40 | COc1cc(C)cc(O)c1 | inactive | –
